The full data set covers some 8,800 targets. This sample favours those with a hit. About 0.5% of all pairs of compound and target were hits. A number with no mark means an inactive call.
What was measured:
Experiment in all cases: log2 fold change, soluble protein after heating vs DMSO (PISA); higher = thermal stabilisation; K562 lysate, 10 uM; active = over 0.2 and 3.5 SD of the protein, either way, in both replicates (recomputed)
[1] = compound: C1=CC=C(C=C1)[C@H](COC2=CC3=C(C=C2)NC(=O)N3)NC(=O)C4=CC=CN(C4=O)CC5=CC(=C(C=C5)F)F
Summary of the method: (§1)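 Values give the log-two fold change in thermal stability against solvent controls, from duplicates. Crude K562 extract at 1 mg/mL protein, made by dounce homogenisation in PBS pH 7.4 with 1 mM MgCl2, was treated with 10 μM compound for 30 min. After 3 min heating across 48°C-58°C, aliquots were pooled, adjusted to 0.5% NP-40 at 4°C and centrifuged at 21,000xg for 90 min. The supernatant was measured by TMTpro 16plex LC-MS/MS with channel sums equalised.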

[2] = compound: CC1=C(SC2=C1C(=N[C@H](C3=NN=C(N32)C)CC(=O)N)C4=CC=C(C=C4)Cl)C
Summary of the method: as §1

[3] = compound: CC1=C2C(=CC=C1)N=C(N(C2=O)C3=CC=CC=C3C)CN4C=NC5=C(N=CN=C54)N
Summary of the method: as §1

[4] = compound: Cc1sc2c(c1C)C(c1ccc(Cl)cc1)=N[C@@H](CC(=O)OC(C)(C)C)c1nnc(C)n1-2
Summary of the method: as §1

[5] = compound: c1ccc([C@@H]2C[C@H]2NC2CCNCC2)cc1
Summary of the method: as §1

UniProt P03886, sequence (P03886 whole entry, looked up): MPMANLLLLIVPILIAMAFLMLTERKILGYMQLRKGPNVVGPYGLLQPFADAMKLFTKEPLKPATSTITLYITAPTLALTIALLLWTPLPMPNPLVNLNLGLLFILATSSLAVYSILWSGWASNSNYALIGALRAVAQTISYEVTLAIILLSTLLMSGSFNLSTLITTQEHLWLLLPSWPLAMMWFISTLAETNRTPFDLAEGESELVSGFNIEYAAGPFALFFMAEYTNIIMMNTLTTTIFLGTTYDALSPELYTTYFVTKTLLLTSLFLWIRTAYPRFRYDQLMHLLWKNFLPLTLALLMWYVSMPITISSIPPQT
UniProt Q969R2, sequence (Q969R2 whole entry, looked up): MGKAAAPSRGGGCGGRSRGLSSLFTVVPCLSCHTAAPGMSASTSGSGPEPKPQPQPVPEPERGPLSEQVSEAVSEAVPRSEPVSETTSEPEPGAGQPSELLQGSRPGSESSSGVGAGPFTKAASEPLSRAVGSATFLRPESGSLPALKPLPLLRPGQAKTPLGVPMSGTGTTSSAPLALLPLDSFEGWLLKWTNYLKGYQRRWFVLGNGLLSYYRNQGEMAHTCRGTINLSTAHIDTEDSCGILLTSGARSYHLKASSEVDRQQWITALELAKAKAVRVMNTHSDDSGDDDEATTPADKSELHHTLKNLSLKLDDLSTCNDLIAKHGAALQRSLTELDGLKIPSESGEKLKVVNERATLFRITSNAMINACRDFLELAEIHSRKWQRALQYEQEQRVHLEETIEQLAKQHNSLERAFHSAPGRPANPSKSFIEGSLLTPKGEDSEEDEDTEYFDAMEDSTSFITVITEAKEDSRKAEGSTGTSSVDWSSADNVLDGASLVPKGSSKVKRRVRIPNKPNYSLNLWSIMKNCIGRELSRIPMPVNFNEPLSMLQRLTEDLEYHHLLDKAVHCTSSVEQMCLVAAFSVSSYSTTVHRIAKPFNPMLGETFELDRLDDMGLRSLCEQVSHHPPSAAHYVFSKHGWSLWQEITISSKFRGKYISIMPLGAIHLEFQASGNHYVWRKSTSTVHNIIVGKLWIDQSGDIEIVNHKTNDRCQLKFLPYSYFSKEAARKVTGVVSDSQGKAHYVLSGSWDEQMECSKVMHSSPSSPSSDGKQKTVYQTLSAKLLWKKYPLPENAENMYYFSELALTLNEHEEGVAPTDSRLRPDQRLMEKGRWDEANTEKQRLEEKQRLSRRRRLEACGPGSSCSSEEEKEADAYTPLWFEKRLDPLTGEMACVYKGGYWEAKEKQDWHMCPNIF
UniProt O75376, sequence (O75376 whole entry, looked up): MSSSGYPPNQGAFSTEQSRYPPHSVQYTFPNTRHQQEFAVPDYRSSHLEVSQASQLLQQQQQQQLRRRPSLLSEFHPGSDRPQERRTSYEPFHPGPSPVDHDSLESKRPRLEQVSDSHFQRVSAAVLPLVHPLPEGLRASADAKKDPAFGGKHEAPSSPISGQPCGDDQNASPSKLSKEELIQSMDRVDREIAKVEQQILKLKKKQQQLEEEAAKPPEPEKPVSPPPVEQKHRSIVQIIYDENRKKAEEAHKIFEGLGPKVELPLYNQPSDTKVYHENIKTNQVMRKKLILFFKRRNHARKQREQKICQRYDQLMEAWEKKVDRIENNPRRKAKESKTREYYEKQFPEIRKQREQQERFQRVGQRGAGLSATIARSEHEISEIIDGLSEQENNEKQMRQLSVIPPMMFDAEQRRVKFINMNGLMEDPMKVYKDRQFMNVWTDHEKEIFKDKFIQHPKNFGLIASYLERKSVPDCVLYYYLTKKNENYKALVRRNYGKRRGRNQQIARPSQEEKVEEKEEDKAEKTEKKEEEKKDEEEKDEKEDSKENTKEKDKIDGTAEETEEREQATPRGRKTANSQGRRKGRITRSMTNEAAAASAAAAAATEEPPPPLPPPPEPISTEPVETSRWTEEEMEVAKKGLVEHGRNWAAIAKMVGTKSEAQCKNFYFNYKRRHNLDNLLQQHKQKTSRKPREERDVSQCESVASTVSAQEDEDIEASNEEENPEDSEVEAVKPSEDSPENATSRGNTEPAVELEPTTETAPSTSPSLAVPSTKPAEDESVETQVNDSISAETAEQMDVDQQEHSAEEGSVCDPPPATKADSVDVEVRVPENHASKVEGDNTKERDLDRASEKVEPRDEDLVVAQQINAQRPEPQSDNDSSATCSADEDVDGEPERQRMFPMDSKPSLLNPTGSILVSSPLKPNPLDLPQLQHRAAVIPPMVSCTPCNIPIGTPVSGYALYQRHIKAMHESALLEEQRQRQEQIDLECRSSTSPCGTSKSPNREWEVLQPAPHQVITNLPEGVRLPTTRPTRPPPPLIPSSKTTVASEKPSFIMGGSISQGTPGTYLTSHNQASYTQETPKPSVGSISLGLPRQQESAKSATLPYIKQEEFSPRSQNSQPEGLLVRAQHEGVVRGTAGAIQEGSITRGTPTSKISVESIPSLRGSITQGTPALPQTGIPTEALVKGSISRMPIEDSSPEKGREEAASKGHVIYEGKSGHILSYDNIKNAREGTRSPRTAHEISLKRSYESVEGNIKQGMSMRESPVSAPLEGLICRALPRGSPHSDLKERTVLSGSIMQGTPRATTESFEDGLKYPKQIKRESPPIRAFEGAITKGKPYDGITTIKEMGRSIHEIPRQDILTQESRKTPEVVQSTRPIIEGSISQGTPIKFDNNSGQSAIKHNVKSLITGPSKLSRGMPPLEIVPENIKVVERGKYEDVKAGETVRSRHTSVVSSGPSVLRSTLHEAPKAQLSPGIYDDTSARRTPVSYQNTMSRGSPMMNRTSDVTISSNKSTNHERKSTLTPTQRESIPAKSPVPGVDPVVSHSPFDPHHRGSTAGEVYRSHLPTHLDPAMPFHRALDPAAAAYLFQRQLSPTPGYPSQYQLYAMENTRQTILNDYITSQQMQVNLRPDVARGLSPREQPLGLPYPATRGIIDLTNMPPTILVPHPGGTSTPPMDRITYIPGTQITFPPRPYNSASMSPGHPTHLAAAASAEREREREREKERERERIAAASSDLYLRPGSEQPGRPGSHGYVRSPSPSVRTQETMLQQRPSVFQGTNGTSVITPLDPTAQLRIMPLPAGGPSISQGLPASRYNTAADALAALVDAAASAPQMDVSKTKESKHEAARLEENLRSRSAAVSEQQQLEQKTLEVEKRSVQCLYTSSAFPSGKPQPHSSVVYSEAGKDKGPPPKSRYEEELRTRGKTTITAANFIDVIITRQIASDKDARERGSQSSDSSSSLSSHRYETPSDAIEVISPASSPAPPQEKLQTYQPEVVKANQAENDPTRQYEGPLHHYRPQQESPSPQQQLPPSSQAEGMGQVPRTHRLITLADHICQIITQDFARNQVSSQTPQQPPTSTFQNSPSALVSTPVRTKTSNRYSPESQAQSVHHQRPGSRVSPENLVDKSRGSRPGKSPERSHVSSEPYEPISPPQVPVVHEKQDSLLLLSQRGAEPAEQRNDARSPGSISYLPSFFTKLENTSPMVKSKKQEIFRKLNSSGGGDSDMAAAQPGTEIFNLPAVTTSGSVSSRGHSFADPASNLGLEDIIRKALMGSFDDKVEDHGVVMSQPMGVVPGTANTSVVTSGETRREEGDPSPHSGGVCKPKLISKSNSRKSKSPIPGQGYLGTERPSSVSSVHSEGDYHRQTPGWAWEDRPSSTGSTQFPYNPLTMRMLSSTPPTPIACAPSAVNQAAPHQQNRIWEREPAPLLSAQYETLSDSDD
UniProt Q9H4L5, sequence (Q9H4L5 whole entry, looked up): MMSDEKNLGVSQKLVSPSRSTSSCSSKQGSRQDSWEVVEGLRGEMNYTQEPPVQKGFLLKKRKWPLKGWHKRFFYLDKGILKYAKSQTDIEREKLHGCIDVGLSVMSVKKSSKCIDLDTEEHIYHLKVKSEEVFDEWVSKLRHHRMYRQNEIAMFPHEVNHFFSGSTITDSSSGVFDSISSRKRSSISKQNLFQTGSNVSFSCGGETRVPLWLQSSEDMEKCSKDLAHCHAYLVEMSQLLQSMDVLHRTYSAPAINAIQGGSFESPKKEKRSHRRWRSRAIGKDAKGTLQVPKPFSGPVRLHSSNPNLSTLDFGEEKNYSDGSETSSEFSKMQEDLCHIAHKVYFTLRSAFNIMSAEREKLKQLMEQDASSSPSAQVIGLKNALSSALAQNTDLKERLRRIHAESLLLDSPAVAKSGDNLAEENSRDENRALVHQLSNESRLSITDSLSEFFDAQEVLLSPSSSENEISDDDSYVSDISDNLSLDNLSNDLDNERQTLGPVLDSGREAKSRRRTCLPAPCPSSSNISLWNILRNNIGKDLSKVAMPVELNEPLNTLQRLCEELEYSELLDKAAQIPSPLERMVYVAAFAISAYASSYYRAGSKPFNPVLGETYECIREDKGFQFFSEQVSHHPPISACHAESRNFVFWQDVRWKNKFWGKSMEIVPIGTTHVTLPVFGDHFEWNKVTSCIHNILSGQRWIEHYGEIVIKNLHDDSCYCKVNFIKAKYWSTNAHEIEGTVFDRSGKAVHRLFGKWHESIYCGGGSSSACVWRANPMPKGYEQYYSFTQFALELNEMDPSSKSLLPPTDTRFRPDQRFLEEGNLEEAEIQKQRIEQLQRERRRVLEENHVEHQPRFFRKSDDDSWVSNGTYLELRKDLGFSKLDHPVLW
UniProt P40261, sequence (P40261 whole entry, looked up): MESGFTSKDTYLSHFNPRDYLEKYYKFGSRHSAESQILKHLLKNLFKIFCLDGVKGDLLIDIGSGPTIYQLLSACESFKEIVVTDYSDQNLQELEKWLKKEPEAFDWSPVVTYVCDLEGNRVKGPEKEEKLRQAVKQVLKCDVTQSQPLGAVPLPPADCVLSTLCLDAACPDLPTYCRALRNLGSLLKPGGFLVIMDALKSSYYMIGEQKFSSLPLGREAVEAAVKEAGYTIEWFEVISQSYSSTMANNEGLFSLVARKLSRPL
UniProt Q96NT1, sequence (Q96NT1 whole entry, looked up): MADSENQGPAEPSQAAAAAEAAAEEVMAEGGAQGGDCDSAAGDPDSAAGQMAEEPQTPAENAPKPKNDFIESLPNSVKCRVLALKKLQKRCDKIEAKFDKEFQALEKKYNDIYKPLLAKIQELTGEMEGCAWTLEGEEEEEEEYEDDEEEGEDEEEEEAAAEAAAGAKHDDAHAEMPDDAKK

Target	log2 fold change [1]	log2 fold change [2]	log2 fold change [3]	log2 fold change [4]	log2 fold change [5]
MYO1D (UniProt O94832)	-0.006	0.002	0.015	-0.006	0.02
MT-ND1 (UniProt P03886)	-0.057	-0.098	-0.055	-0.077	-0.039
NCOR1 (UniProt O75376)	-0.009	0.002	0.035	0.015	0.001
PARP14 (UniProt Q460N5)	0.021	-0.003	0.063	-0.028	-0.045
PANK1 (UniProt Q8TE04)	-0.071	-0.056	0.178	-0.077	0.076
NUB1 (UniProt Q9Y5A7)	-0.011	0.029	0.025	0.013	0.039
MTA3 (UniProt Q9BTC8)	-0.006	-0.047	0.002	0.014	-0.001
NT5DC2 isoform 2 (UniProt Q9H857)	0.021	-0.026	0.009	0.051	-0.022
NCKAP1L (UniProt P55160)	-0.002	0.021	-0.106	-0.061	0.005
NSA2 (UniProt O95478)	0.111	-0.135	-0.018	-0.042	0.122
NONO (UniProt Q15233)	-0.047	0.02	0.015	0.026	0.074
NEK9 (UniProt Q8TD19)	-0.002	0.002	-0.033	0.017	-0.032
OSBPL3 isoform 2 (UniProt Q9H4L5)	-0.02	-0.018	0.043	-0.017	0.004
NOA1 (UniProt Q8NC60)	-0.087	0.099	0.023	-0.014	-0.07
NCAPD3 (UniProt P42695)	0.028	-0.007	0.046	-0.005	0.016
NUP188 (UniProt Q5SRE5)	-0.044	-0.009	0	-0.001	0.016
OSBP2 (UniProt Q969R2)	0.021	0.046	0.019	-0.095	-0.439
NR3C1 isoform 3 (UniProt P04150)	0.292 (active)	0.034	-0.001	-0.035	0.084
NIPBL (UniProt Q6KC79)	0.003	-0.055	-0.001	-0.014	-0.01
NNMT (UniProt P40261)	0.003	0.05	0.027	-0.011	-0.027
MYO1C (UniProt O00159)	-0.025	-0.038	-0.051	-0.025	0.033
NAT1 (UniProt P18440)	0.049	-0.021	0.012	0.015	0.011
NNT (UniProt Q13423)	-0.005	0.052	0	0.015	0.034
NAP1L5 (UniProt Q96NT1)	0.082	-0.023	-0.028	-0.082	0.304

Source: the supplement of paper PMC10849652
